The values below come from PubChem BioAssay.

SMILES strings stand for the structures.

The target in the assay is Torsin-1A (Homo sapiens) (UniProt O14656). As to the kind of experiment: TOR1A wild-type binding on microarray – cell lysate, small-molecule microarray, lysate, 635/667 nm, primary screen (AID 1149). To be noted: COS7 hTOR1A-WT lysate, 635 nm fluorescence, higher = more signal.
Torsin-1A (Homo sapiens), sequence (O14656 whole entry, looked up): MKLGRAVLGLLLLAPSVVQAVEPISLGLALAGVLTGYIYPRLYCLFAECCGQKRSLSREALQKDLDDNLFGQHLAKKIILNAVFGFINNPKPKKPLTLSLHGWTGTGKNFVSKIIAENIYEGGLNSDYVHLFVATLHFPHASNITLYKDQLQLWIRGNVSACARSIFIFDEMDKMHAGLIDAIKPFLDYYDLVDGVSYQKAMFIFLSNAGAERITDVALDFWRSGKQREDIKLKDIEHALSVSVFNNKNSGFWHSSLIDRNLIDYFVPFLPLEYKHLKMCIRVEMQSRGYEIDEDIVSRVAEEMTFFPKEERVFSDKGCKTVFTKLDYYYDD
With `O=C1O[C@H](c2ccccc2)[C@H](c2ccccc2)N2[C@H]1[C@@H](C(=O)NC[C@H](O)c1ccccc1)[C@]1(C(=O)Nc3ccc(C#CC4(O)CCCCCC4)cc31)[C@H]2c1ccccc1OCCO`, the composite z-score amounted to 0.644.

`O=C1OCCC=C[C@H]2OC34C=CCN(c5ccc6ccccc6c5)C(=O)[C@H]3N(CCCCCCO)C(=O)[C@@H]4C12` (stereo partly drawn) displayed a composite z-score of 2.39.

For `COC(=O)C(CC#Cc1ccc2c(c1)[C@]1(C(=O)N2)[C@H](C(=O)N2CCCCCCC2)[C@H]2C(=O)O[C@H](c3ccccc3)[C@H](c3ccccc3)N2[C@@H]1c1ccccc1OCCO)C(=O)OC`, the composite z-score is 3.84.

`[N-]=[N+]=Nc1ccccc1[C@@H]1OC(c2ccc(OCCCO)cc2)=N[C@]1(CCS(=O)(=O)c1ccccc1)C(=O)N1CCCCC1` gave a composite z-score of 1.09.

`CCOC(=O)C[C@H]1[C@H](OC(=O)c2cc3ccccc3oc2=O)[C@@H](NC(=O)c2ccc3ccccc3c2)c2cc(OCCCO)ccc2N1C(=O)c1ccccc1` had a composite z-score of 1.14.

`COCCOC(=O)N1C(=O)[C@@]2(c3cc(C#CCCO)ccc31)[C@H](c1ccc(O)cc1)N1[C@H](c3ccccc3)[C@H](c3ccccc3)OC(=O)[C@H]1[C@@H]2C(=O)N1CCCCCCC1` returned a composite z-score of 0.705.

In the case of `O=[N+]([O-])c1ccc(C[n+]2ccc(CCCO)cc2)o1`, the composite z-score was 0.153.

`COCCn1c(C(=O)N2CCCC2)cc2c1C[C@H]1CN(C(=O)c3ccccc3)[C@@](Cc3ccc(OC)cc3)(C(=O)OC)[C@@H]21` had a composite z-score of -0.141.

For `O=C1c2ccccc2[C@](Cc2ccccc2I)(C(=O)O)[C@H](c2ccc(CO)cc2)N1Cc1ccccc1C(F)(F)F`, the composite z-score was -0.242.

`COc1ccc(C#Cc2ccc3c(c2)[C@]2(C(=O)N3)[C@H](C(=O)N3CCN(c4ncccn4)CC3)[C@H]3C(=O)O[C@H](c4ccccc4)[C@H](c4ccccc4)N3[C@@H]2c2ccc(O)cc2)cc1`: the composite z-score was -0.0852.

For `Oc1ccc2cc[n+](Cc3cccc(OC(F)(F)F)c3)cc2c1`, the composite z-score was found to be 0.0193.

As for `O=C1[C@H]2C=C(Br)[C@H](C[C@@H]2OCCOCCO)[C@@]12CO2`, the composite z-score is -0.428.

The compound `CC(c1ccccc1)C(O)C1C=CC2C(=O)N(Cc3ccccc3)C(=O)C2N1n1cnnc1` (stereo not drawn) registered a composite z-score of 0.327.

In turn, `COCCCNC(=O)[C@@]1(C)c2ccccc2C(=O)N(Cc2ccccc2)[C@H]1c1ccc(CO)cc1` had a composite z-score of -2.72.

In turn, `NC(=O)NCC#Cc1ccc2c(c1)[C@]1(C(=O)N2)[C@H](c2ccc(O)cc2)N2[C@H](c3ccccc3)[C@H](c3ccccc3)OC(=O)[C@H]2[C@@H]1C(=O)N1CCN(c2ncccn2)CC1` displayed a composite z-score of -0.219.

The compound `C=C[C@H](C)[C@H](OC(=O)Nc1ccc(OC)cc1)c1ccc(O)c2ccccc12` gave a composite z-score of 0.822.

Compound `COCC1C2CC[C@H]3C(OCc4ccc(F)cc4C(F)(F)F)OC[C@]4(C)[C@H]3C2=C(CN4C(=O)OC(C)(C)C)[C@H](C)C1COC` (stereo partly drawn) gave a composite z-score of 0.404.

As for `C=CCN1C(=O)[C@]2(Cc3ccccc31)N=C(c1ccc(OCCCO)cc1)O[C@@H]2c1ccccc1`, the composite z-score was found to be 0.154.

On to `[N-]=[N+]=NCc1ccccc1[C@@H]1OC(c2ccc(OCCCO)cc2)=N[C@]1(Cc1ccccc1)C(=O)O`, for which the composite z-score was found to be 0.497.

As for `O=C(NCCN1CCOCC1)[C@@H]1c2ccccc2C(=O)N(Cc2cc(F)cc(C(F)(F)F)c2)[C@H]1c1ccc(CO)cc1`, the composite z-score came out at 0.543.

Compound `O=c1cccc(-c2ccccc2)o1` yielded a composite z-score of 0.0936.

The compound `O=C1O[C@@H](c2ccccc2)[C@@H](c2ccccc2)N2[C@@H](c3ccc(O)cc3)[C@]3(C(=O)Nc4ccccc43)[C@@H](C(=O)N3CCCCCCC3)[C@H]12` showed a composite z-score of 1.91.

`Cc1ccccc1/C=C/C=O` displayed a composite z-score of -1.41.

`COc1ccc([Si](C)(C)[C@H]2[C@H](CC(=O)N3Cc4ccccc4C[C@H]3CO)O[C@@]3(C(=O)N(Cc4cccc(I)c4)c4ccccc43)[C@@H]2C)cc1`: the composite z-score is 3.09.

Take `C=C(/C(=C/C[C@@H](OC(C)=O)c1ccc(CO)o1)c1cnc2ccccc2c1)C(C)C`: the composite z-score came to 2.14.

For the compound `[N-]=[N+]=NCc1ccccc1[C@@H]1OC(c2ccc(OCCCO)cc2)=N[C@]1(Cc1ccccc1N=[N+]=[N-])C(N)=O`, the composite z-score stood at 0.571.

Regarding `C=CCOC(=O)[C@H]1[C@@H]2C(=O)O[C@@H](c3ccccc3)[C@@H](c3ccccc3)N2[C@@H](c2ccc(OCCOC(=O)[C@H]3C[C@H]4C(=O)N[C@@H](CCCC[N+](C)(C)C)C(=O)N4[C@H]3c3ccc(O)cc3)cc2)[C@]12C(=O)Nc1ccccc12`, the composite z-score was 0.475.

With `CC1CC/C=C\[C@H]2OC34C=CCN(Cn5nnc6ccccc65)C(=O)[C@H]3N(CCCO)C(=O)[C@@H]4C2C(=O)O1` (stereo partly drawn), the composite z-score is -1.89.
